# Among all 5,500 compounds or so, about 2,000 (36%) were called active. About 18% were inconclusive and are not listed. This is one part of the list. Unmarked numbers belong to inactive results. Rule as the data show it: active = normalized growth mostly below about 0.91 (no sharp cut-off); inconclusive = no clear call, values can overlap the other calls; inactive = mostly above about 0.92.
# Assay: chemical genetic growth profiling, strain panel (AID 1159580);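 also: tested at 20 µM; growth read once vehicle control cultures reached saturation at 30 °C; 1 = growth at the plate median or of vehicle wells; lower values mean less growth of the strain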
# Details: growth OD
smiles,measurement,setting,value
COc1ccc(C(=O)c2ccccc2)c(O)c1,normalized growth,"S. cerevisiae deletion strains, locus YJR075W, strain HOC1, hits give low values",0.848 (active)
same,normalized growth,"S. cerevisiae deletion strains, locus YKL009W, strain mrt4, hits give low values",0.835 (active)
same,normalized growth,"S. cerevisiae deletion strains, locus YKL068W, hits give low values",0.91 (active)
same,normalized growth,"S. cerevisiae deletion strains, locus YKL085W, strain MDH1 (second series), hits give low values",0.895 (active)
same,normalized growth,"S. cerevisiae deletion strains, locus YKL085W, strain MDH1, hits give low values",0.895 (active)
same,normalized growth,"S. cerevisiae deletion strains, locus YKL160W, strain elf1, hits give low values",0.764 (active)
same,normalized growth,"S. cerevisiae deletion strains, locus YKL190W, strain CNB1, hits give low values",0.913 (active)
same,normalized growth,"S. cerevisiae deletion strains, locus YKR001C, strain vps1, hits give low values",0.553 (active)
same,normalized growth,"S. cerevisiae deletion strains, locus YKR026C, strain gcn3, hits give low values",0.804 (active)
same,normalized growth,"S. cerevisiae deletion strains, locus YKR091W, strain srl3, hits give low values",0.874 (active)
same,normalized growth,"S. cerevisiae deletion strains, locus YLL001W, strain dnm1, hits give low values",0.734 (active)
same,normalized growth,"S. cerevisiae deletion strains, locus YLL026W, hits give low values",0.841 (active)
same,normalized growth,"S. cerevisiae deletion strains, locus YLL041C, strain sdh2, hits give low values",0.861 (active)
same,normalized growth,"S. cerevisiae deletion strains, locus YLR027C, strain aat2, hits give low values",0.807 (active)
same,normalized growth,"S. cerevisiae deletion strains, locus YLR039C, strain RIC1, hits give low values",0.441 (active)
same,normalized growth,"S. cerevisiae deletion strains, locus YLR058C, strain SHM2, hits give low values",0.945
same,normalized growth,"S. cerevisiae deletion strains, locus YLR102C, strain apc9, hits give low values",0.906 (active)
same,normalized growth,"S. cerevisiae deletion strains, locus YLR113W, strain HOG1, hits give low values",0.836 (active)
same,normalized growth,"S. cerevisiae deletion strains, locus YLR221C, strain rsa3, hits give low values",0.74 (active)
same,normalized growth,"S. cerevisiae deletion strains, locus YLR258W, strain gsy2, hits give low values",0.815 (active)
same,normalized growth,"S. cerevisiae deletion strains, locus YLR262C, strain YPT6 (second series), hits give low values",0.408 (active)
same,normalized growth,"S. cerevisiae deletion strains, locus YLR262C, strain YPT6, hits give low values",0.526 (active)
same,normalized growth,"S. cerevisiae deletion strains, locus YLR268W, strain sec22, hits give low values",0.917
same,normalized growth,"S. cerevisiae deletion strains, locus YLR320W, strain mms22, hits give low values",0.542 (active)
same,normalized growth,"S. cerevisiae deletion strains, locus YLR330W, strain CHS5, hits give low values",0.916 (active)
same,normalized growth,"S. cerevisiae deletion strains, locus YLR342W, strain FKS1 (second series), hits give low values",0.763 (active)
same,normalized growth,"S. cerevisiae deletion strains, locus YLR342W, strain FKS1, hits give low values",0.815 (active)
same,normalized growth,"S. cerevisiae deletion strains, locus YLR357W, strain rsc2, hits give low values",0.857
same,normalized growth,"S. cerevisiae deletion strains, locus YLR370C, strain arc18, hits give low values",0.77 (active)
same,normalized growth,"S. cerevisiae deletion strains, locus YLR371W, strain rom2, hits give low values",0.918
same,normalized growth,"S. cerevisiae deletion strains, locus YLR384C, strain iki3, hits give low values",0.843 (active)
same,normalized growth,"S. cerevisiae deletion strains, locus YLR418C, strain cdc73, hits give low values",0.625 (active)
same,normalized growth,"S. cerevisiae deletion strains, locus YML016C, strain PPZ1, hits give low values",0.932
same,normalized growth,"S. cerevisiae deletion strains, locus YML032C, strain rad52, hits give low values",0.871 (active)
same,normalized growth,"S. cerevisiae deletion strains, locus YML120C, strain ndi1, hits give low values",0.762 (active)
same,normalized growth,"S. cerevisiae deletion strains, locus YML124C, strain tub3, hits give low values",0.899 (active)
same,normalized growth,"S. cerevisiae deletion strains, locus YMR058W, strain fet3, hits give low values",0.732 (active)
same,normalized growth,"S. cerevisiae deletion strains, locus YMR078C, strain ctf18, hits give low values",0.876 (active)
same,normalized growth,"S. cerevisiae deletion strains, locus YMR125W, strain sto1, hits give low values",0.825 (active)
same,normalized growth,"S. cerevisiae deletion strains, locus YMR129W, hits give low values",0.856 (active)
same,normalized growth,"S. cerevisiae deletion strains, locus YMR205C, strain PFK2, hits give low values",0.567 (active)
same,normalized growth,"S. cerevisiae deletion strains, locus YMR223W, strain ubp8, hits give low values",0.774 (active)
same,normalized growth,"S. cerevisiae deletion strains, locus YMR231W, strain pep5, hits give low values",0.877 (active)
same,normalized growth,"S. cerevisiae deletion strains, locus YMR263W, strain SAP30, hits give low values",0.878 (active)
same,normalized growth,"S. cerevisiae deletion strains, locus YMR307W, strain GAS1, hits give low values",0.62
same,normalized growth,"S. cerevisiae deletion strains, locus YNL067W, strain RPL9B, hits give low values",0.889
same,normalized growth,"S. cerevisiae deletion strains, locus YNL071W, strain lat1, hits give low values",0.538 (active)
same,normalized growth,"S. cerevisiae deletion strains, locus YNL128W, strain TEP1, hits give low values",0.934
same,normalized growth,"S. cerevisiae deletion strains, locus YNL153C, strain GIM3, hits give low values",0.937
same,normalized growth,"S. cerevisiae deletion strains, locus YNL183C, strain NPR1, hits give low values",0.851
same,normalized growth,"S. cerevisiae deletion strains, locus YNL209W, strain ssb2, hits give low values",0.906 (active)
same,normalized growth,"S. cerevisiae deletion strains, locus YNL233W, strain BNI4, hits give low values",0.833 (active)
same,normalized growth,"S. cerevisiae deletion strains, locus YNL248C, strain rpa49, hits give low values",0.639 (active)
same,normalized growth,"S. cerevisiae deletion strains, locus YNL250W, strain rad50, hits give low values",0.915
same,normalized growth,"S. cerevisiae deletion strains, locus YNL271C, strain bni1, hits give low values",0.882 (active)
same,normalized growth,"S. cerevisiae deletion strains, locus YNL298W, strain CLA4, hits give low values",0.859 (active)
same,normalized growth,"S. cerevisiae deletion strains, locus YNL307C, strain MCK1, hits give low values",0.538 (active)
same,normalized growth,"S. cerevisiae deletion strains, locus YNL322C, strain KRE1 (second series), hits give low values",0.862 (active)
same,normalized growth,"S. cerevisiae deletion strains, locus YNL322C, strain KRE1, hits give low values",0.93
same,normalized growth,"S. cerevisiae deletion strains, locus YNR049C, strain mso1, hits give low values",0.838 (active)
same,normalized growth,"S. cerevisiae deletion strains, locus YNR052C, strain pop2, hits give low values",0.923
same,normalized growth,"S. cerevisiae deletion strains, locus YOL006C, strain TOP1, hits give low values",0.474 (active)
same,normalized growth,"S. cerevisiae deletion strains, locus YOL012C, strain htz1",1.24
same,normalized growth,"S. cerevisiae deletion strains, locus YOL147C, strain pex11, hits give low values",0.846 (active)
same,normalized growth,"S. cerevisiae deletion strains, locus YOR001W, strain rrp6, hits give low values",0.712 (active)
same,normalized growth,"S. cerevisiae deletion strains, locus YOR061W, strain CKA2, hits give low values",0.936
same,normalized growth,"S. cerevisiae deletion strains, locus YOR069W, strain VPS5, hits give low values",0.959
same,normalized growth,"S. cerevisiae deletion strains, locus YOR070C, strain gyp1, hits give low values",0.857 (active)
same,normalized growth,"S. cerevisiae deletion strains, locus YOR080W, strain dia2, hits give low values",0.867 (active)
same,normalized growth,"S. cerevisiae deletion strains, locus YOR083W, strain WHI5, hits give low values",0.73 (active)
same,normalized growth,"S. cerevisiae deletion strains, locus YOR106W, strain vam3, hits give low values",0.682 (active)
same,normalized growth,"S. cerevisiae deletion strains, locus YOR136W, strain idh2, hits give low values",0.912 (active)
same,normalized growth,"S. cerevisiae deletion strains, locus YOR144C, strain elg1, hits give low values",0.897 (active)
same,normalized growth,"S. cerevisiae deletion strains, locus YOR184W, strain ser1, hits give low values",0.476 (active)
same,normalized growth,"S. cerevisiae deletion strains, locus YOR231W, strain MKK1, hits give low values",0.878
same,normalized growth,"S. cerevisiae deletion strains, locus YOR265W, strain rbl2, hits give low values",0.845 (active)
same,normalized growth,"S. cerevisiae deletion strains, locus YOR270C, strain vph1, hits give low values",0.419 (active)
same,normalized growth,"S. cerevisiae deletion strains, locus YOR290C, strain snf2, hits give low values",0.784 (active)
same,normalized growth,"S. cerevisiae deletion strains, locus YOR316C, strain cot1, hits give low values",0.903 (active)
same,normalized growth,"S. cerevisiae deletion strains, locus YPL051W, strain arl3, hits give low values",0.647 (active)
same,normalized growth,"S. cerevisiae deletion strains, locus YPL055C, strain LGE1, hits give low values",0.773
same,normalized growth,"S. cerevisiae deletion strains, locus YPL078C, strain atp4, hits give low values",0.599 (active)
same,normalized growth,"S. cerevisiae deletion strains, locus YPL106C, strain sse1, hits give low values",0.845 (active)
same,normalized growth,"S. cerevisiae deletion strains, locus YPL240C, strain hsp82, hits give low values",0.858 (active)
same,normalized growth,"S. cerevisiae deletion strains, locus YPL241C, strain CIN2, hits give low values",0.94
same,normalized growth,"S. cerevisiae deletion strains, locus YPL256C, strain CLN2, hits give low values",0.818 (active)
same,normalized growth,"S. cerevisiae deletion strains, locus YPR119W, strain clb2, hits give low values",0.888 (active)
same,normalized growth,"S. cerevisiae deletion strains, locus YPR141C, strain kar3, hits give low values",0.892 (active)
same,normalized growth,"S. cerevisiae deletion strains, locus YPR163C, strain tif3, hits give low values",0.844 (active)
same,normalized growth,"S. cerevisiae deletion strains, locus YPR167C, strain met16, hits give low values",0.898 (active)
same,normalized growth,"S. cerevisiae deletion strains, strain wtn01, hits give low values",0.872 (active)
same,normalized growth,"S. cerevisiae strains, strain wild type, hits give low values",0.911

# Reference: PubChem BioAssay AID1159580 (chemical genetic matrix, 2015)
